Source: PubChem BioAssay
This is a sample that favours compounds with a hit; in the whole collection about 0.81% have one here.
NR2F2 inh = NR2F2 transcriptional activity inhibitors, primary screen, cell-based, luciferase reporter, HEK293T, luminescence. COUP transcription factor 2 (Homo sapiens), P24468. HEK293T NGFI-A luciferase reporter. inhibition, % at 8.6 µM. 0.7% of 370,000 active. AID 686940, 2013;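 active = inhibition above a per-plate cutoff, mean inhibition of test wells between control levels plus 3 SD, cut at about 38% in these data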;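 note: cells cotransfected with COUP-TFII expression vector driving the NGFI-A reporter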
Target sequence (P24468 whole entry, looked up): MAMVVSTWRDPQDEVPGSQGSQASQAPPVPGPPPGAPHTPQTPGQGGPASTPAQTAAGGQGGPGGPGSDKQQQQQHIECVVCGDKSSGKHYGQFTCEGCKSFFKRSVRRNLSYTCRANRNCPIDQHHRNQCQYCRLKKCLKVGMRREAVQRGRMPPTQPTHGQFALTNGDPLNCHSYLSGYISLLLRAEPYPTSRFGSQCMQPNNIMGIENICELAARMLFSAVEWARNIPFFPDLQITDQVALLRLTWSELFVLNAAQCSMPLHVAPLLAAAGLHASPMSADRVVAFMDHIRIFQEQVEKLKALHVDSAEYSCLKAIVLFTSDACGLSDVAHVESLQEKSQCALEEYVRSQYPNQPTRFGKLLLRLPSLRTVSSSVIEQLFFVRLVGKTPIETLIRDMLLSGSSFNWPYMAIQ
NCOA1 inh = SRC1 coactivator transcriptional activity inhibitors, primary screen, cell-based, luminescence. Nuclear receptor coactivator 1 (Homo sapiens), Q15788. HEK293 GAL4-SRC1 luciferase reporter. inhibition, % at 3.6 µM. 0.12% of 360,000 active;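 active = inhibition above the campaign mean plus 3 SD, with each screening campaign given its own cutoff, cut at about 60% in these data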
NR5A2 inv ag = LRH-1 (NR5A2) inverse agonists, primary screen, cell-based, luminescence, HEK293T, StAR-luciferase reporter; LRH-1 transfected, 24 h; inhibition, % at 3.6 µM; 0.13% of 360,000 active; AID 602396, 2012;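 active = inhibition above the mean inhibition of all tested compounds plus 3 SD, cut at about 73% in these data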
SRC2 inh = inhibition of GAL4-SRC2 driven luciferase reporter, primary screen, SRC2 inhibitor project, cell-based, luminescence | Nuclear receptor coactivator 2 (Homo sapiens), Q15596 | HEK293 GAL4-SRC2 luciferase reporter | inhibition, % at 9 µM | 0.17% of 370,000 active;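 active = inhibition above the mean inhibition of all tested compounds plus 3 SD, set per campaign, cut at about 52% in these data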
NCOA3 inh = SRC3 coactivator transcriptional activity inhibitors, primary screen, cell-based, luminescence | Nuclear receptor coactivator 3 (Homo sapiens), Q9Y6Q9 | HEK293 GAL4-SRC3 luciferase reporter | inhibition, % at 3.6 µM | 0.17% of 360,000 active;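 active = inhibition above a per-campaign cutoff, the mean of all compounds plus 3 SD, cut at about 60% in these data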;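 note: higher means less SRC3-driven luciferase light from the GAL4 reporter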
VP16 Luc counter = Gal4-VP16 luciferase reporter inhibitors, counter-screen for COUP-TFII antagonist project, cell-based, luminescence, HEK293. shares compounds with NR2F2 inh. inhibition, % at 8.5 µM. 25% of 2,500 active. AID 687007, 2013; in the data active = inhibition above about 13%
NR2F2 inh conf = NR2F2 transcriptional activity inhibitors, confirmation, cell-based, luciferase reporter, HEK293, triplicate. inhibition, % at 8.5 µM. shares compounds with NR2F2 inh. 45% of 2,500 active. HEK293 NGFI-A luciferase reporter, luminescence;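 active = mean inhibition over three repeats above a set limit taken from the earlier primary screen, cut at about 38% in these data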
Numbers stand for hits; – = inactive; · = not tested or not shown.

SMILES | NR2F2 inh | NCOA1 inh | NR5A2 inv ag | SRC2 inh | NCOA3 inh | VP16 Luc counter | NR2F2 inh conf
O=C(c1ccc(CNS(=O)(=O)c2ccccc2)cc1)N1CCN(Cc2ccccc2)CC1 | 58 | – | – | – | – | – | –
CN1C/C(=C\c2ccc(N3CCOCC3)cc2)C(=O)/C(=C/c2ccc(N3CCOCC3)cc2)C1 | – | – | – | – | – | · | ·
Cc1ccc(SCc2cc(=O)[nH]c(Nc3nc(C)c4ccc(C)cc4n3)n2)cc1 | – | – | – | – | – | · | ·
CCOC(=O)C1(CCCc2ccccc2)CCN(C(=O)c2cnc(C)cn2)CC1 | – | – | – | – | – | · | ·
CC(=O)Nc1cccc(N(C(=O)C2COc3ccccc3O2)C(C(=O)NC2CCCCC2)c2cn(C)nc2C)c1 (centres undefined) | – | – | – | – | – | · | ·
CCCCOc1ccc(Br)cc1CSC(=N)N | 76 | – | – | – | – | – | 44
CNC(=O)NC(=O)C(C)OC(=O)c1c2c(nc3ccccc13)/C(=C/c1cccs1)CC2 (centres undefined) | 46 | – | – | – | – | – | –
NC(=O)c1ccsc1NC(=O)COC(=O)c1cc(=O)[nH]c2ccccc12 | – | – | – | – | – | · | ·
Cc1cccc(C)c1NC(=O)N1CCN(c2nc3ccccc3s2)CC1 | 48 | – | – | – | – | – | –
Cn1c(N)c(C(=O)COC(=O)CCc2c[nH]c3ccccc23)c(=O)n(C)c1=O | – | – | – | – | – | · | ·
Cc1nc(N2CCN(c3ccccn3)CC2)c2c(C)c(C(=O)Nc3c(F)cc(F)cc3Br)sc2n1 | 42.2 | – | – | – | – | – | –
CCN(CC)S(=O)(=O)c1ccc(C(=O)Nc2ccc(Cc3ccncc3)cc2)cc1 | 51 | – | – | – | – | – | 56
COc1ccc(C(=O)N2CCC(N3CCN(c4ccccc4)CC3)CC2)cc1OC | – | – | – | – | – | · | ·
O=C(COC(=O)c1n[nH]c2ccccc12)Nc1ccc(S(=O)(=O)N2CCCC2)cc1 | 46.4 | – | – | – | – | – | –
O=C(Nc1cccc(S(=O)(=O)N2CCCCC2)c1)c1ccc2c(=O)n3c(nc2c1)CCCCC3 | 45 | – | – | – | – | – | 49
c1ccc(CCNc2ccnc3cc4ccccc4cc23)cc1 | 65 | – | – | – | – | 15 | 59
Cc1c(O)ccc2c3c(c(=O)oc12)CCC(C)C3 (centres undefined) | – | – | – | – | – | · | ·
c1ccc(-c2ccc(-c3nc(-c4ccccn4)no3)cc2)cc1 | 63 | – | – | 67 | 66 | 71 | 88
COc1cc(CC(=O)Nc2cccc(SC)c2)cc(OC)c1OC | 37.4 | – | – | – | – | – | –
COc1cc(CC(=O)Nc2cccc(S(=O)(=O)N(C)c3ccccc3)c2)cc(OC)c1OC | 39.3 | – | – | – | – | – | –
COc1cccc2c(NCc3ccccc3)nc(-n3c(N)nc4ccccc43)nc12 | 100 | · | · | · | · | 49 | –
c1ccc(-c2nc(-c3ccccn3)no2)cc1 | – | – | – | – | – | · | ·
C/C(=N/NC(=O)CNc1ccc(C)cc1)c1ccc(Cl)cc1 | – | – | – | – | – | · | ·
COc1cc(CC(=O)OCC(=O)Nc2sccc2C(N)=O)cc(OC)c1OC | 43 | – | – | – | – | – | –
CN(C)c1ccc(C=c2c3ccccc3n3c2c2c([n+]3C)CCCC2)cc1 | 87.5 | 68.9 | 93.9 | – | 79.1 | 28.1 | 82.0
SMILES | NR2F2 inh | NCOA1 inh | NR5A2 inv ag | SRC2 inh | NCOA3 inh | VP16 Luc counter | NR2F2 inh conf
CCCCNC(=O)COC(=O)c1c2c(nc3ccccc13)/C(=C/c1cccs1)CC2 | – | – | – | – | – | · | ·
CCOc1ccccc1/C=N/NC(=O)c1c(C)nc2ccc(Br)cn12 | – | – | – | – | – | · | ·
CCN(CC)S(=O)(=O)c1cc(NC(=O)C2CCN(c3ncnc4sc(C)c(C)c34)CC2)ccc1Cl | – | – | – | – | – | · | ·
CC(C)Cn1c(N)c(C(=O)CSc2nnnn2C)c(=O)n(C)c1=O | – | – | – | – | – | · | ·
CC(=O)Nc1sc2c(c1-c1nc3ccccc3s1)CCCN(C(C)C)C2 | 45 | · | · | · | · | – | –
CCOC(=O)c1c(NC(=S)N2CCN(C)CC2)sc2c1CCN(C(=O)OCC)C2 | 39.3 | – | – | – | – | – | –
CC1Cc2cc(-c3csc(NC(=O)Cc4cccs4)n3)ccc2N1S(C)(=O)=O (centres undefined) | 81.2 | – | – | – | 63.6 | – | 85.4
CC1(C)CC2CC(C)(CN2S(=O)(=O)c2ccc(C(=O)Nc3ccc(S(=O)(=O)N4CCOCC4)cc3)cc2)C1 (centres undefined) | 53 | – | – | – | – | – | 64
CCOc1ccc(C(C)=O)cc1CSC(=N)N | – | – | – | – | – | · | ·
CN(C)c1ccc(C=c2c3cc([N+](=O)[O-])ccc3n3c2cc(-c2ccccc2)[n+]3C)cc1 | 68.5 | – | – | – | – | 53.4 | 58.9
Cc1cc(C(C)(C)C)cc(C)c1C[n+]1ccc2ccccc2c1 | 66 | – | – | – | – | 27 | 55
NCCCNc1nc(N)c([N+](=O)[O-])c(NC2CCCCC2)n1 | 41.1 | – | – | – | – | – | –
N#CC(C#N)c1ccnc2ccccc12 | 39.9 | – | – | – | – | – | –
CCN(CC)C(=O)c1oc2ccc(S(=O)(=O)N3CCCCCC3)cc2c1C | – | – | – | – | – | · | ·
NS(=O)(=O)c1ccc(CCNc2ncnc3sccc23)cc1 | 52.8 | – | – | – | – | – | –
COc1ccc(NC(=O)/C=C/c2ccc(S(=O)(=O)N3CCOCC3)cc2)cc1 | – | – | – | – | – | · | ·
COc1cccc(/C=C2\SC(=S)N(CCCC(=O)N3CCCCC3CCO)C2=O)c1 (centres undefined) | 39.2 | – | – | – | – | 31.2 | –
Cc1ccc2[nH]c3c(c2c1)CCCC3C(N)=O (centres undefined) | – | – | – | – | – | · | ·
CC(C)/C=C(/C(=O)c1ccc(Cl)cc1Cl)n1cncn1 | – | – | – | – | – | · | ·
CCN1/C(=C\C(=S)Nc2ccccc2)Sc2ccccc21 | – | – | – | – | – | · | ·
COc1cc(N(C)C)ccc1C=c1c2ccccc2n2c1cc(-c1ccccc1)[n+]2C | 67.0 | – | – | – | 62.9 | – | 73.1
CCOC(=O)c1c(C)n(C)c2ccc(O)c(CN3CCN(C)CC3)c12 | – | – | – | – | – | · | ·
O=C(/C=C/c1cn(-c2ccccc2)nc1-c1cccnc1)N1CCCC1 | – | – | – | – | – | · | ·
COc1ccc(Cc2nc3ccc(C(=O)N4CCN(C)C(C)C4)cc3o2)cc1OC (centres undefined) | 48.9 | – | – | – | – | – | 46.3
CN(C)c1cc(O)c(C(=S)Nc2ccccc2)c(N(C)C)c1 | – | – | – | – | – | · | ·
